Hits are enriched below; roughly 3.5% of the tested compounds scored in any of these assays.
TEAD-YAP inh: TEAD-YAP interaction inhibition; inhibition, % at 9.12 µM; 1.4% of 640,000 active; HEK-TIYL cells, TEAD-Gal4/YAP UAS-luciferase luminescence; in the data active = inhibition above about 32%
FBW7 act: activators of human E3 ligase FBW7. Q969H0. normalized activity (activation), % at 26.1 µM. 0.13% of 650,000 active. AID 1259310. AlphaScreen FBW7–phospho-cyclin E peptide binding, activator screen; in the data active = normalized activity above about 1.9%;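 also: purified mutant Fbw7 with reduced substrate affinity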
MITF inh: human MITF inhibition, primary screen; O75030; AlphaScreen MITF homodimerization, bead proximity signal; inhibition, % at 2.6 µM; 0.91% of 650,000 active; in the data active = inhibition above about 50%
Target sequence (O75030 whole entry, looked up): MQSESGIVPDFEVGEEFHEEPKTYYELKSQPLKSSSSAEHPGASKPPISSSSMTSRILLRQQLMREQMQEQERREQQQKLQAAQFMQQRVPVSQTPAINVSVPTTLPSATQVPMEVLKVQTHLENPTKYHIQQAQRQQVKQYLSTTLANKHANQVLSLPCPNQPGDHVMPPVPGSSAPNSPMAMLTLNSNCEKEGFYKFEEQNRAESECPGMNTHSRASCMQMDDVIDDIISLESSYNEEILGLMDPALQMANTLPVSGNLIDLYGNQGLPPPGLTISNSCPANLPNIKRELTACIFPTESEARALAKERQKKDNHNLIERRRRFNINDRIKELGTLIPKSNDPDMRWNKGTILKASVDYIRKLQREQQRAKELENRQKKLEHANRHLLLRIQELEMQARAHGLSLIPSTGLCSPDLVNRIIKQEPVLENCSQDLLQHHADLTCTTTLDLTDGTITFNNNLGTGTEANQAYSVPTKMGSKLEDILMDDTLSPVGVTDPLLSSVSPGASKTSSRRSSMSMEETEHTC
GPR151 activ: activates the human receptor GPR151. PathHunter beta-arrestin GPR151 cells, luminescence. activation, % at 11.2 µM. 1% of 650,000 active. AID 1508602; in the data active = activation above about 4.9%
Of the large screens only hits and unclear results are named; the others gave an inactive call.

O=C1CCCN1CCCNc1nc(Nc2ccc3ncccc3c2)nc2c1ncn2-c1ccsc1	TEAD-YAP inh 52
O=C(CSc1ccsc1[N+](=O)[O-])N1CCN(c2ncccn2)CC1	none
CCCOC(=O)c1c(NC(=O)c2c(C)c(-c3ccc(Cl)cc3Cl)nc3ccccc23)sc2c1CCC(C)C2 (stereo not drawn)	none
C/C(=N\NC(=O)c1ccc(Cl)cc1)c1ccc(C#N)cc1	none
Cc1nn(C)c(C)c1-c1nc(NCCN2CCOCC2)c2ncn(-c3ccsc3)c2n1	TEAD-YAP inh 38
CC(C)N1CCN(c2ncn(-c3ccc(Nc4ncc5ccc(-c6cnn(C)c6)c(Cl)c5n4)cc3)n2)CC1	TEAD-YAP inh 90
COc1ccc(NC(=O)COC(=O)CC2CCCCC2)c([N+](=O)[O-])c1	none
CC1=C(C(=O)N2CCCCC2)C(c2ccc(Cl)c([N+](=O)[O-])c2)C2=C(CCCC2=O)N1 (stereo not drawn)	none
CCOc1cc(/C=C2\SC(N)=NC2=O)ccc1OCC(=O)NCc1ccccc1	TEAD-YAP inh 32
COc1cc(/C=N/NC(=O)CNC(=O)c2ccccc2F)ccc1O	none
OCCC1CCCCN1c1ccnc2c(-c3cc4ccccc4o3)cnn12 (stereo not drawn)	TEAD-YAP inh 67
CCN1/C(=C/c2ccc3cc(OC)ccc3[n+]2CC)Sc2ccc(OC)cc21	TEAD-YAP inh 87.5
CCN(CC)c1ccc(/C=N/Nc2ncnc(N)c2[N+](=O)[O-])cc1	TEAD-YAP inh 91
CC1=Nc2cc(C(=O)NCCN(C)C)ccc2Sc2ccc(Cl)cc21	TEAD-YAP inh 56
COc1ccc(Nc2nc3nonc3nc2N/N=C(\C)c2nonc2C)cc1	TEAD-YAP inh 52
CC(C)CCN1C(=O)c2cccc3c(N)ccc(c23)C1=O	FBW7 act 2.1
O=C1c2ccccc2C(=O)N1c1ncc(Cc2cc(Cl)ccc2Cl)s1	none
NC(=O)c1sc2nc3cc4c(cc3cc2c1N)OCO4	TEAD-YAP inh 72.7
CC(=O)c1cc2c(cc1NS(=O)(=O)c1ccc(C)cc1)OCCO2	TEAD-YAP inh 37
Cc1cc[n+]2cc(C)n(Cc3cccc(F)c3)c2c1	TEAD-YAP inh 41
CCCNc1ncnc2c1nc(NCCCN1CCCC1=O)n2C(C)C	none
O=C(NCc1ccco1)c1ccc(N2CC3CC(C2)c2cccc(=O)n2C3)c(NC(=O)c2ccncc2)c1 (stereo not drawn)	TEAD-YAP inh 45
CCCc1nc2ccc([N+](=O)[O-])cc2c(=O)n1Cc1ccc(OC)cc1	none
NC(=O)c1c(NC(=O)c2ccc(Br)o2)sc2c1CCCCC2	TEAD-YAP inh 85
Cc1ccc(C(=O)Nc2ccc(C)c(C)c2)cc1	TEAD-YAP inh 67
O=C(O)/C=C\C(=O)Nc1ccc(-c2nc3cc4ccccc4cc3[nH]2)cc1	none
CC(C(=O)N1CCC(n2nccc2NC(=O)CCc2ccccc2)CC1)N1CCCC1=O (stereo not drawn)	none
COCCn1c(SCc2ccc(F)cc2)nc2c([nH]c3ccccc32)c1=O	none
Cc1cc(Nc2ccccc2F)nc2cccc(O)c12	TEAD-YAP inh 43.0
CCc1ccc(/C=N/NC(=O)c2nnn(-c3nonc3N)c2CN(C)C)cc1	none
CC(C)Sc1ccc(C(=O)Nc2nccs2)cc1	TEAD-YAP inh 55
O=[N+]([O-])c1ccccc1CN1CCc2ccccc2C1	none
Cc1ccc2cccc(OCC(=O)Nc3ccc4c(c3)CCC4)c2n1	none
COc1ccc(CCNC(=O)c2[nH]c(C)c(C(C)=O)c2C)cc1OC	none
O=C(N/N=C/c1ccc2c3c(cccc13)CC2)C1COc2ccccc2O1 (stereo not drawn)	TEAD-YAP inh 48.9
Ic1ccc(OCCCCN2CCNCC2)cc1	none
Cc1ccc(/C=N/NC(=O)C2COc3ccccc3O2)c(O)c1 (stereo not drawn)	TEAD-YAP inh 53.2
COc1cc(SC)ccc1C(=O)N1CCN(c2cccc(Cl)c2)CC1	TEAD-YAP inh 51
COc1cc(/C=C2\C(=O)N(c3cccc(C(=O)O)c3)N=C2C)c(Br)cc1O	MITF inh 62
COc1ccccc1NC(=O)c1cc(CNCc2cccc(F)c2)cc(NC(C)=O)c1	none
Cc1ccc(NC(=O)CCC(=O)N/N=C/c2ccc(O)cc2O)cc1	none
CCc1cc(NCc2cccs2)n2nc3nc(C)cc(C)c3c2n1	none
C/C(=N\NC(=O)c1ccccn1)c1cccs1	TEAD-YAP inh 65
COc1ccc(N2C(C(C)=O)=NN(c3ccccc3)C2c2ccccc2OCc2c(Cl)cccc2Cl)cc1 (stereo not drawn)	TEAD-YAP inh 44.5
CCCc1nnc(SCc2ccc(Cl)cc2)n1N	none
COc1cccc2c1OC(c1ccc(F)c(F)c1)N1N=C(c3ccc(C)o3)CC21 (stereo not drawn)	TEAD-YAP inh 32.6
CCCNc1nc(NCCCN2CCCC2=O)nc2c1ncn2-c1ccsc1	TEAD-YAP inh 48
COc1ccc(C(=O)Nc2cnc(NC(=O)c3cccs3)cc2C)cc1	TEAD-YAP inh 37
COCCCNC(=O)CN1C(=O)CC(C)(C)Sc2ccccc21	none
Cc1cc(NC(=O)CSc2nc(Nc3ccc4c(c3)OCO4)c3ccccc3n2)n[nH]1	TEAD-YAP inh 50
O=C(NC1CCCC1)C(c1ccco1)N(C(=O)c1csnn1)C1CC1 (stereo not drawn)	none
Cc1ccc(Nc2nc(N)c3ccccc3n2)cc1	TEAD-YAP inh 90
c1ccc2[nH]c(CNc3nc(Nc4ccncc4)nc4c3ncn4C3CCCCC3)nc2c1	TEAD-YAP inh 64
Cc1cccc(NC(=O)CC(NCCO)C(=O)O)c1 (stereo not drawn)	none
Cc1cc(C)cc(NC(=O)Cn2c3ccccc3c(=O)c3cc(C)ccc32)c1	none
O=C(CN1CC(=O)N2CCCC2C1=O)NCCc1ccccc1 (stereo not drawn)	none
C=CCN1CCN(C(c2ccccc2)c2nnnn2C2CCCC2)CC1 (stereo not drawn)	FBW7 act 1.9
CC(C)NC(=O)Cn1nnc(-c2cccc(NC(=O)c3ccccc3F)c2)n1	none
CCc1ccc(Oc2nc3ccccn3c(=O)c2/C=C(\C#N)C(=O)NCC2CCCO2)cc1 (stereo not drawn)	none
O=C(NCC(c1cccs1)N1CCOCC1)c1ccc(Cl)s1 (stereo not drawn)	TEAD-YAP inh 57
CSc1ccc(/C=C2/C(=O)ON=C2c2ccccc2)cc1	none
COC(=O)C1=CN(Cc2ccc(Cl)cc2)C=C(C(=O)OC)C1c1ccc(OC)c(OCc2ccccc2)c1	TEAD-YAP inh 55
COc1cc(S(=O)(=O)NCCC(C)C)ccc1-n1cnnn1	none
O=C1NC(=O)C(CCc2ccccc2)(C2CCN(C(=O)c3ccc(F)c(Cl)c3)CC2)N1 (stereo not drawn)	none
CC(=O)N(C1=C(N2CCCCC2)C(=O)c2ccccc2C1=O)c1cccc(Cl)c1	MITF inh 56
O=C1CC(NCCc2ccccn2)C(=O)N1c1ccc(N=Nc2ccccc2)cc1 (stereo not drawn)	none
COc1cc(/C=C2\SC(N3CCOCC3)=NC2=O)ccc1O	TEAD-YAP inh 54
CCN(CC)C(=O)C1c2cc(OC)c(OC)cc2C(=O)N2CCc3ccccc3C12 (stereo not drawn)	none
O=C(N/N=C/c1ccccc1)c1ccccc1[N+](=O)[O-]	none
c1ccc(-c2nc(NCCCN3CCOCC3)cc(-c3ccncc3)n2)cc1	none
COc1ccc(NC(=O)c2c(NCc3ccc(OC)c(OC)c3)sc3c2CCC3)c(OC)c1	none
CN1CCc2cc(CNC(=O)CC3C(=O)NCCN3Cc3ccccc3F)ccc21 (stereo not drawn)	none
O=C(O)CSc1nc2ccccc2n1CC(=O)NC1CCCCC1	FBW7 act 1.9
CCN(CC)C(=O)C1CCCN(c2nc(NCCCN3CCCC3=O)c3ncn(-c4ccccc4)c3n2)C1 (stereo not drawn)	TEAD-YAP inh 36
Clc1ccccc1-c1nc(N2CCCC2)c2ccccc2n1	none

Screening data (PubChem BioAssay)
